From PubChem
This is a sample that favours compounds with a hit; in the whole collection about 7.9% have one here.
HT1080NT lethal: kills 2HG-producing HT-1080-NT fibrosarcoma cells. Potency, µM (top dose mostly 46.1 µM), hits mostly cytotoxic. 360,000 compounds, 1.6% hits. HT-1080-NT fibrosarcoma viability, CellTiter-Glo ATP luminescence, 48 h;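 further: NT is the 2HG producing partner of a matched IDH1 knockdown line; nearly all actives have a fitted effect of over 55% in size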
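Viability of the 2HG-overproducing fibrosarcoma line after 48 hours of compound exposure at 37 degrees C was determined by luminescence with CellTiter-Glo, and concentration-effect curves were then fitted and categorized.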
MCF10A rereplic: inducers of DNA re-replication in MCF 10A breast cells | 350,000 compounds, 2.9% hits | Potency, µM (highest dose often 46.1 µM), most hits filed as activators | AID 624296 | MCF 10A DNA re-replication, Hoechst nuclear intensity, 48 h; further: nearly all actives have a fitted effect of over 50% in size
KB-3-1 tox: kills parental KB-3-1 adenocarcinoma cells | KB-3-1 viability, CellTiter-Glo ATP luminescence, 72 h | Potency, µM (titrated, usually from 46.1 µM), actives largely listed as cytotoxic | 400,000 compounds, 1.4% hits; further: nearly all actives have a fitted effect of over 60% in size
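Screening of KB-3-1 cells (DMEM, 10% FBS, phenol-red free) ran from lowest to highest compound concentration; after 72 h at 37 °C viability was read luminescently and curves fitted.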
HT1080 IDH1KD tx: toxicity to HT-1080 IDH1 knockdown cells (counter line) | HT-1080 IDH1 knockdown viability, ATP luminescence, 48 h | Potency, µM (doses to about 46.1 µM), hits mostly cytotoxic | 360,000 compounds, 2% hits
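Luminescent ATP read-out (CellTiter-Glo, 10 min at room temperature) after 48 h compound exposure at 37 °C gave viability of IDH1-knockdown HT-1080 cells. Activity was normalised to DMSO and cell-free wells, then fitted as concentration-response curves.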
SW480 rerep: DNA re-replication induction in SW480 cells; AID 624297; SW480 DNA re-replication, Hoechst DNA content imaging, 48 h; Potency, µM (doses to about 46.1 µM), actives largely listed as activators; 340,000 compounds, 1.8% hits; further: nearly all actives have a fitted effect of over 55% in size
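250 cells/well; 23 nL cpd via pin tool; 48 hr, 37 C, 5% CO2; Hoechst 40 min; imager read of total nuclear intensity, ex 405/em 500-530 nm.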
KB-V1 MDR tox: KB-V1 MDR subline cytotoxicity; KB-V1 MDR cells viability, CellTiter-Glo, 72 h; Potency, µM (titrated, usually from 46.1 µM), most hits filed as cytotoxic; 400,000 compounds, 3.4% hits; further: nearly all actives have a fitted effect of over 60% in size
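Cytotoxicity via CellTiter-Glo luminescence after 72 h compound exposure at 37 degrees C. Cells: drug-selected KB-V1 line, DMEM phenol-red free plus 10% FBS. Compounds tested at multiple concentrations; normalized data fitted to concentration-effect curves.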
A number is an active result; 0 = inactive; ? = inconclusive; - = no result given; [ ] = remark or other dose. The call rests on the fitted dose curve; in most records, active means well fitted curve in the direction sought with a large enough effect; inconclusive means small, poorly fitted or top-dose-only effect, or another doubt; inactive means no such curve, though single readings can be large; an effect the other way counts as inactive or inconclusive.

SMILES	HT1080NT lethal	MCF10A rereplic	KB-3-1 tox	HT1080 IDH1KD tx	SW480 rerep	KB-V1 MDR tox
NNC(=O)c1cc2cc3ccccc3nc2s1	?	12µM	0	?	0	0
CCCCCC(O)(c1ccc(OC)cc1)C(CN1CCOCC1)c1ccccc1 (stereo unspecified)	?	16.4µM	?	?	?	13µM
Cc1ccccc1N1CCN(C2=NC(=O)/C(=C\c3cccs3)S2)CC1	?	6.5µM	?	?	?	0
CCN(Cc1nc2ccccc2c(=O)[nH]1)C(=O)COc1ccccc1Cc1ccccc1	?	?	0	?	?	0
CO[C@H]1C[C@@H](O[C@@H]2[C@H](C)[C@H](O[C@@H]3O[C@@H](C)C[C@@H](N(C)C)[C@@H]3O)[C@H](C)C[C@]3(CO3)C(=O)[C@H](C)[C@H](O)[C@H](C)[C@H](C)OC(=O)[C@@H]2C)O[C@@H](C)[C@H]1O	-	0	-	-	0	-
Cc1c(C(=O)N2CCc3ccccc32)oc2ccccc12	0	0	0	0	0	18µM
CCN1CCN(CC(=O)N2N=C(c3cccs3)CC2c2ccc(OC)c(OC)c2)C(=O)C1=O (stereo unspecified)	0	0	0	0	0	0
CCCCCC(=O)N1C[C@@H](n2cc(-c3ccc(F)cc3)nn2)[C@H](O)C[C@@H]1c1ccc(Cl)cc1	?	-	?	16µM	-	?
Cn1c(CN2CCOCC2)nc2cc(NC(=O)COc3ccccc3)ccc21	0	0	0	0	0	16.4µM
Cc1c(C(=O)C(=O)N2CCN(C)CC2)c2ccccc2n1C	0	0	0	0	0	0
Cn1ccc2c(N3c4ccccc4CCc4ccccc43)cc3c(c21)C1CCC3C1 (stereo unspecified)	?	-	?	?	-	0
CC(Oc1cc2oc(=O)c3c(c2cc1Cl)CCCC3)C(=O)NCCN1CCOCC1 (stereo unspecified)	0	0	0	0	0	0
OC(COC(c1ccc(Cl)cc1)c1ccc(Cl)cc1)CN1CCc2ccccc2C1 (stereo unspecified)	21µM	18µM	0	?	?	0
Cc1ccc(C(=O)c2oc3ccccc3c2NC(=O)c2cc(=O)c3ccccc3o2)cc1	-	-	0	-	-	?
CCOC(=O)CSc1c(-c2cccs2)[nH]c2ccccc12	18µM	23µM	?	?	?	?
Cn1cc(/C=N/n2cnc3sc4c(c3c2=O)CCCC4)c2ccccc21	0	?	?	0	18µM	21µM
COc1cc(-c2cc(C(=O)Nc3ccccc3N3CCOCC3)c3ccccc3n2)cc(OC)c1OC	0	?	0	0	0	9.2µM
NNC(=O)/C(=C\c1ccco1)NC(=O)c1ccco1	14.6µM	20.6µM	0	?	?	0
CNc1oc(/C=C/c2ccccc2)nc1C#N	0	21µM	0	0	?	0
COc1ccc(-c2nc(CCl)cs2)cc1OC	0	0	0	0	0	?
COc1ccc(-c2nc(S(=O)(=O)c3ccccc3)c(N3CCN(C)CC3)o2)cc1	0	-	0	0	-	?
Nc1ncnc2c1ncn2[C@@H]1O[C@H](C(=O)N[C@H]2c3ccccc3C[C@H]2OC=O)[C@@H](O)[C@H]1O	0	-	0	0	-	0
CC(=O)c1cccc(NC(=O)c2sc3nc4n(c(=O)c3c2C)CCCC4)c1	0	0	0	0	9.2µM	0
CC(C)(C)c1ccc(/C=C(\c2nc3ccccc3[nH]2)S(=O)(=O)c2ccccc2)cc1	6.5µM	5.2µM	?	6.5µM	8.2µM	?
COc1cccc(CNC(=O)C(Cc2ccccc2)NS(=O)(=O)c2ccc3c(c2)oc(=O)n3C)c1 (stereo unspecified)	-	-	0	-	-	0
SMILES	HT1080NT lethal	MCF10A rereplic	KB-3-1 tox	HT1080 IDH1KD tx	SW480 rerep	KB-V1 MDR tox
O=C(Nc1ccc(S(=O)(=O)N2CCCC2)cc1)c1ccc([N+](=O)[O-])o1	16.4µM	1.84µM	?	14.6µM	0.731µM	?
C=CCNC(=O)c1onc(CCl)c1C(=O)OC	?	18µM	?	26µM	?	?
CCNC(=O)C1(C)CCCN(C(=O)c2oc3ccccc3c2C)C1 (stereo unspecified)	?	-	0	0	-	0
OC(CN1CCOCC1)CN(c1ccccc1)c1ccccc1 (stereo unspecified)	0	0	0	0	0	15µM
COc1ccc(Br)cc1CN1C(=O)NC2(CCCCCC2)C1=O	0	0	0	0	0	0
CN1CCN(CCCNC(=O)c2ccc(/C=C3\Sc4ccccc4N(Cc4ccc(F)cc4)C3=O)cc2)CC1	0	18.4µM	0	0	?	0
C=C(C)C(=O)Nc1nnc(-c2cccs2)s1	0	10µM	0	0	0	0
O=P(OC1CCCCC1)(OC1CCCCC1)C(O)c1cccnc1 (stereo unspecified)	0	0	?	0	0	0
CCCc1cc(C(=O)Cc2ccc(C(=O)OCC)o2)c(O)cc1O	0	?	0	0	0	0
CC(C)NC(=O)C1CC(=O)N(CCc2ccc(F)cc2)C1 (stereo unspecified)	0	-	0	0	-	0
Cc1cc(C(=O)CSc2nnnn2C)c(C)n1C1CC1	0	0	0	0	0	0
COc1ccc2cc(C(C)=O)c(=O)oc2c1	0	0	0	0	0	0
O=C(N/N=C/c1cccs1)C1COc2ccccc2O1 (stereo unspecified)	?	0	0	?	0	?
Cc1cccc(COC[C@H](Cc2ccccc2)N2CCN(C(=O)c3cccc(Cl)c3)CCC2=O)c1	0	-	?	?	-	18µM
Cc1ccccc1OCC(=O)Nc1ccc(-c2nc3cc(Cl)cc(Cl)c3o2)cc1	-	-	0	-	-	0
Cc1ccc(S(=O)(=O)CC(N)=O)cc1	0	?	0	0[9.24 µM]	0	0
COC(=O)[C@]12CCCCC=C1N(Cc1cccc3ccccc13)C(=O)[C@H](CC(=O)NCc1ccc(OC)c(OC)c1)C2	?	-	5.8µM	?	-	?
O=C(CSc1nc2cc([N+](=O)[O-])ccc2n1-c1ccc(F)cc1)NC1CCS(=O)(=O)C1 (stereo unspecified)	0	0	0	0	0	23µM
N#CC1=C(N)Oc2cc3c(cc2C1c1ccc(Cl)cc1)OCO3 (stereo unspecified)	0	0	0	?	0	0
Cc1ccc(-c2cc(C(F)F)nc(N3CCOCC3)n2)cc1	0	?	0	0	0	0
O=c1oc2ccccc2cc1-c1cn2cc(Cc3ccc(F)cc3)sc2n1	-	-	0.58µM	-	-	0
CCOc1ccc(-c2cc(CCCC(=O)NCCc3cc(OC)c(OC)c(OC)c3)no2)cc1	-	-	0	-	-	0
Cn1ncc2c(Nc3ccc(-c4ccccc4)cc3)ncnc21	11µM	0	0	?	?	0
